Compounds without any hit were thinned out: in the full panel of roughly 83,000, 20% have a hit.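 For each line, cells grew in 96-well plates with the test compound present at a single concentration for 48 hours.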 A number with no mark means an inactive call. The source made the active and inactive calls. How the source made its calls: active means growth percent below 10; inactive means the rest.
Columns and labels:
Assay in all cases: NCI-60 one-dose screen, 48 h (100 = growth as untreated, 0 = no growth, -100 = all killed)
[1] = test system: NCI-H23 lung; settings: 10 µM unless noted
[2] = test system: NCI-H226 lung; settings: 10 µM unless noted
[3] = test system: NCI-H322M lung; settings: 10 µM unless noted
[4] = test system: HOP-62 NSCLC; settings: 10 µM unless noted
[5] = test system: NCI-H460 lung; settings: 10 µM unless noted
[6] = test system: HOP-92 NSCLC; settings: 10 µM unless noted
[7] = test system: NCI-H522 lung; settings: 10 µM unless noted
[8] = test system: A549/ATCC NSCLC; settings: 10 µM unless noted
[9] = test system: 786-0 renal; settings: 10 µM unless noted
[10] = test system: COLO 205 colon; settings: 10 µM unless noted
[11] = test system: DU-145 prostate; settings: 10 µM unless noted
[12] = test system: K-562 leukemia; settings: 10 µM unless noted
[13] = test system: MALME-3M melanoma; settings: 10 µM unless noted
[14] = test system: MDA-MB-231 breast; settings: 10 µM unless noted
[15] = test system: RXF 393 renal; settings: 10 µM unless noted
[16] = test system: SF-268 CNS; settings: 10 µM unless noted
[17] = test system: SF-295 CNS; settings: 10 µM unless noted
[18] = test system: SF-539 CNS; settings: 10 µM unless noted
[19] = test system: UACC-257 melanoma; settings: 10 µM
[20] = test system: M14 melanoma; settings: 10 µM unless noted

| SMILES | growth [1] | growth [2] | growth [3] | growth [4] | growth [5] | growth [6] | growth [7] | growth [8] | growth [9] | growth [10] | growth [11] | growth [12] | growth [13] | growth [14] | growth [15] | growth [16] | growth [17] | growth [18] | growth [19] | growth [20] |
| --- | --- | --- | --- | --- | --- | --- | --- | --- | --- | --- | --- | --- | --- | --- | --- | --- | --- | --- | --- | --- |
| COCCC[C@H]1O[C@@](O)([C@H](C)[C@@H]2CC(OC)C(O)/C=C(C)/C=C(C)/C=C(\C)C(OC3O[C@@H](C)[C@H](O)C(O)[C@@H]3O)C(C)/C=C(C)/C=C(OC)/C=C(\C)C(=O)O2)C(OC)C(O)[C@]1(C)O[C@H]1C[C@@H](O)[C@H](O[C@H]2C[C@](C)(O)[C@H](O)C(C)O2)C(C)O1 (some centres undefined) | 41.2% | 38.2% | 97.4% | 68.9% | 52.1% | 88.2% | 34.2% | 40% | 73.1% | 40.4% | 48.5% | 21.2% | 51.1% | 84.1% | 47.6% | 73% | 24.8% | 79.2% | 3.39% (active) |  |
| Cc1[nH]nc2ccc(-c3nc4cnc(N5CCN(C)CC5)cn4c3Nc3ccc(F)cc3Br)cc12 | 80.4% | 87.9% | 63.3% | 67.1% | 69.6% | 61.5% | 67.6% | 58.7% | 4.67% (active) | 36.7% | 51.8% | 5.31% (active) | 76.8% | 8.94% (active) | 63.3% | 75.8% | 66.3% | -54.9% (active) | 78.8% |  |
| CS(=O)(=O)c1ccc(-c2nn(-c3ccccc3)cc2/C=C/C(=O)c2ccc(Br)cc2)cc1 | 100% | 101% | 95.4% | 105% | 93.9% | 114% | 82.6% | 96.5% | 91.5% | 113% | 100% | 47.3% | 71.3% | 88.3% | 93.7% | 99.4% | 104% | 102% | 96.3% |  |
| Cc1ccc(NC(=O)c2cccc(CN3CCN(C)CC3)c2)cc1Oc1ccc(-c2[nH]nc3ncnc(N)c23)cc1 | 75.6% | 76.9% | 83.9% | 80.9% | 72.8% | 65.3% | 77.1% | 61.9% | 40.8% | 10.1% | 81.9% | 10.6% | 49.2% | 60.7% | 23.3% | 73.8% | 78% | 62% | 75.4% |  |
| Cc1nn(-c2ccccc2)cc1/C=N/Nc1nc(Nc2ccccc2)nc(Nc2ccc(S(N)(=O)=O)cc2)n1 | -14.9% (active) | -59.2% (active) | 9.11% (active) | 9.43% (active) | -35.9% (active) | -13% (active) | 0.777% (active) | -28.7% (active) | -47.6% (active) | -22% (active) | 9.14% (active) | 9.56% (active) | -25.6% (active) | -20.8% (active) | -20.4% (active) | -7.97% (active) | 10.7% | -71.1% (active) | 55.3% |  |
| CCC(CC)N1C(=O)/C(=c2\sc3n(c2=O)C2C(NN=3)N(CC)C(=O)N2CC)c2ccccc21 (centres undefined) | 7.64% (active) | 53.6% | 61% | 29.6% | 4.83% (active) | 86.7% | 20.1% | 26% | 34.9% | -13.2% (active) | 7.43% (active) | 9.31% (active) | 70% | 32.8% | 9.61% (active) | 35.7% | 7.59% (active) | 3.34% (active) | 69.6% |  |
| CCCCOc1ccc(S(=O)(=O)N2CCN(c3nccc(N4CCOCC4)n3)CC2)cc1 | 44.2% | 58.3% | 45.1% | 88.9% | 16% | 14.3% | 81% | 28.9% | 39.1% | 77.3% | 20.3% | 50.8% | 97.6% | 21.5% | 52.3% | 13.3% | -40.2% (active) | 65.3% | 12% | 18.6% |
| CCOC(=O)/C(F)=C/C1CC1C1CCCCC1 (centres undefined) | 97.4% | 104% | 105% | 122% | 104% | 83.1% | 103% | 104% | 102% | 110% | 105% | 117% | 97.9% | 98.6% | 108% | 102% | 103% | 94.3% | 120% | 98.9% |
| CC1(C)CC[C@]2(C(=O)O)CC[C@]3(C)C(=CCC4[C@@]5(C)C[C@@H](O)[C@@H]6OC(c7ccccc7O)OC[C@@]6(C)C5CC[C@]43C)C2C1 (some centres undefined) | 58.2% | 87% | 40.5% | 45.6% | 46% | 52% | 53.6% | 27.7% | 22.2% | 29.7% | 44.1% | 40.6% | 83.9% | 82.5% | 76.9% | 56% | 30.2% | 63.7% | 93.7% | 43.3% |
| Nc1nc(N)c2c(n1)NC(c1ccc(Cl)cc1)CC(c1ccc(Nc3nc(NCCO)nc(Nc4ccc(Cl)cc4)n3)cc1)=N2 (centres undefined) | 33% | 81.8% | 55.6% | -63.7% (active) | -57.2% (active) | 67.4% | 25.2% | 52% | 28% | 67.4% | 0.35% (active) | -25.2% (active) | 68.9% | 53% | 43.6% | 51.4% | 47.5% | 83.4% | 107% | 34.5% |
| CC(C)N=C(N/C(N)=N/c1nc2ccccc2s1)NC(C)C | 47.5% | 67.2% | 62.2% | 55.4% | 48.8% | 30.8% | 85.1% | 69.3% | 58.5% | 55.6% | 85.6% | 23.1% | 75.4% | 56.3% | 51.9% | 81.3% | 43.8% | 52.3% | 87.9% | 58% |
| CSc1ccc(/C(=N/N=C(N)N)c2ccccc2)cc1 | 29.2% | 50.6% | 50.9% | 49.3% | 6.46% (active) | 34.4% | 11.8% | 27.4% | 31% | 0.455% (active) | 15.2% | 25.2% | 50.6% | 29.5% | 15.4% | 53.6% | 5.99% (active) | -8.23% (active) | 80.7% | 9.73% (active) |
| CN1CCN(c2ccc3c(c2)nc(NNC(=O)c2ccncn2)c2cccn23)CC1 | 36.2% | 44.5% | 30.2% | 35.7% | 27.4% | 53.1% | 18.2% | 23.3% | 9.5% (active) | 17.9% | 27.5% | 25.6% | 43.9% | 36.9% | 66.5% | 26.6% | 0.713% (active) | 24.2% | 42.8% | 9.89% (active) |
| CNC(=O)c1c(NC(=O)c2ccc(F)cc2F)sc2c1CCC(=O)C2 | 5.55% (active) | 15.7% | 33.3% | 16.3% | 1.92% (active) | -34% (active) | -10.1% (active) | 13.1% | 24% | -74% (active) | 66.4% | 12.7% | -9.54% (active) | -16.6% (active) | -28.9% (active) | 20.3% | -3.76% (active) | -28.6% (active) | -2.26% (active) | 19.3% |
| CCc1ccc(NC(=O)N[C@@H](Cc2cccc(F)c2)C(=O)N[C@@H]2C(=O)N3CCC[C@H]3C(=O)N3CCCC[C@H]3C(=O)N[C@@H](C)C(=O)N3C[C@H](C)C[C@H]3C(=O)O[C@H]2C)c(F)c1 | 31.7% | -2.16% (active) | 46% | 43% | 15.4% | -0.342% (active) | 26.8% | 33.3% | 37.1% | -26.4% (active) | 25.2% | 17.5% | 41.4% | 26.8% | -10.1% (active) | 34.9% | 4.24% (active) | 29.8% | 22.2% | 22% |
